Source: PubChem BioAssay AID602162 (NMMLSC, 2011)
About 690 (0.19%) of roughly 360,000 compounds were called active. Only a selection was taken, and actives are over-represented in it overall. Unmarked numbers belong to inactive results.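 How the source made its calls: active means fluorescence ratio to DMSO below 75%, the collection mean minus 3 SD; inconclusive means too few cells collected in the well; inactive means the rest.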

molecular target: ATP-binding cassette sub-family B member 6 (Homo sapiens) (UniProt Q9NP58); experiment: blockers of ABCB6-driven porphyrin uptake – K562-ABCB6 cells, flow cytometry, MLPCN library, primary screen (AID 602162); settings: K562-ABCB6 porphyrin accumulation, 1 h, at 10 µM, active compounds read low;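 further: signal is porphyrin accumulated inside mitochondria; 100% equals median channel fluorescence of DMSO control wells; lower ratio means ABCB6 inhibition with less porphyrin fluorescence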
Sequence (Q9NP58 whole entry, looked up): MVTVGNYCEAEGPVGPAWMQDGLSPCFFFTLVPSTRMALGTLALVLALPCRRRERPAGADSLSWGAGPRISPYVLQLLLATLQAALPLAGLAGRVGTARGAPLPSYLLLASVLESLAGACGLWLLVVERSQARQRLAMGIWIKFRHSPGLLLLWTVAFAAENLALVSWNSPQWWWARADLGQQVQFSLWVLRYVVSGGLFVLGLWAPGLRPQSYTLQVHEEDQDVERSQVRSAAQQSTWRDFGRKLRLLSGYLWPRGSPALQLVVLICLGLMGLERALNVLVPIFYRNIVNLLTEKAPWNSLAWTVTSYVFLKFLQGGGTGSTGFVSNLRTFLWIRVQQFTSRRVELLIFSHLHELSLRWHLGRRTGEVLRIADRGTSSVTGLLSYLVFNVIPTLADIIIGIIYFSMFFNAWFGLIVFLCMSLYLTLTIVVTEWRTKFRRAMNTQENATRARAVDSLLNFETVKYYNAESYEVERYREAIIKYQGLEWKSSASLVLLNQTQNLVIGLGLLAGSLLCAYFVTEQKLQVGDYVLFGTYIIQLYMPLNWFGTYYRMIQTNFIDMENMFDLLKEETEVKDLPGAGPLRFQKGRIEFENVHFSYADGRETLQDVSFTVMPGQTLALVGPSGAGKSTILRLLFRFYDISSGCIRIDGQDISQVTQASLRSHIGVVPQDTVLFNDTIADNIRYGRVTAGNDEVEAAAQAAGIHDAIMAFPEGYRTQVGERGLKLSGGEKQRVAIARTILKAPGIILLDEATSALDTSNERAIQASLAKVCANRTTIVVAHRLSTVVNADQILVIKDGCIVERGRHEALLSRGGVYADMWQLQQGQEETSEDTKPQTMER

Q: With `CC1(C)O[C@H]2CC(=O)OCC23[C@H]2CC[C@@]4(C)[C@H](c5ccoc5)OC(=O)[C@H]5O[C@]54[C@]2(C)C(=O)C[C@@H]13` (some centres not stated) as the compound, how does the fluorescence ratio to DMSO read?
A: Its fluorescence ratio to DMSO is 100%.

Q: Which fluorescence ratio to DMSO does the source give for `Cc1c(C(=O)NC(=S)NCc2cccnc2)oc2ccccc12` here?
A: Its fluorescence ratio to DMSO is 99%.

Q: `CC1CCCCC1NC(=O)NC(=O)COC(=O)C1=NN(c2ccccc2)C(=O)CC1` (configuration not stated) was tested. Which fluorescence ratio to DMSO did it give?
A: The fluorescence ratio to DMSO was 102%.

Q: How did the fluorescence ratio to DMSO turn out when `COc1cc2[nH]c(=S)n(Cc3ccc(F)cc3)c(=O)c2cc1OC` was run?
A: Its fluorescence ratio to DMSO is 72% (active).

Q: How did the fluorescence ratio to DMSO turn out when `O=C1CCCC2=C1C(c1cccs1)CC(=O)N2c1ccc(F)cc1` (configuration not stated) was run?
A: Its fluorescence ratio to DMSO is 95%.

Q: Which fluorescence ratio to DMSO does the source give for `Cc1ccc(S(=O)(=O)N2C[C@@H]3CCCC[C@@H]3[C@@H](C)[C@H]2c2cn(Cc3ccccc3)c3ccc(F)cc23)cc1` here?
A: The fluorescence ratio to DMSO was 97%.

Q: How did the fluorescence ratio to DMSO turn out when `C=CCN1CC(C)/C(=N\O)CC1C` (configuration not stated) was run?
A: Its fluorescence ratio to DMSO is 88%.

Q: For `O=c1ccc2cc(S(=O)(=O)N3CCN(c4ccccc4)CC3)ccc2o1`, which fluorescence ratio to DMSO is on record?
A: The fluorescence ratio to DMSO was 98%.

Q: `CC1(C(=O)NS(=O)(=O)c2ccc3ccccc3c2)CCN1C(=O)C1(c2ccc(Cl)cc2)CCC1` (configuration not stated) was tested. Which fluorescence ratio to DMSO did it give?
A: Its fluorescence ratio to DMSO is 102%.

Q: How did the fluorescence ratio to DMSO turn out when `Cc1cccc(C)c1NC(=O)Nc1ccccc1-n1ccnc1` was run?
A: Its fluorescence ratio to DMSO is 96%.

Q: How did the fluorescence ratio to DMSO turn out when `O=S1(=O)CC(N2CCN(Cc3ccccc3F)CC2)CN1Cc1cn(Cc2cccc(C(F)(F)F)c2)nn1` (configuration not stated) was run?
A: Its fluorescence ratio to DMSO is 96%.

Q: `O=C(c1ccc(Cl)cc1)c1cnc(Nc2ccccc2)s1` was tested. Which fluorescence ratio to DMSO did it give?
A: The fluorescence ratio to DMSO was 70% (active).

Q: How did the fluorescence ratio to DMSO turn out when `COC(=O)Cc1nc2c(N)nc(N)nc2[nH]c1=O` was run?
A: Its fluorescence ratio to DMSO is 97%.

Q: For `CCc1ccc(-c2cc(C(=O)NN3CCN(C)CC3)c3ccccc3n2)cc1`, which fluorescence ratio to DMSO is on record?
A: The fluorescence ratio to DMSO was 99%.

Q: How did the fluorescence ratio to DMSO turn out when `C[C@]12CCC(=O)C=C1C=CC1C2CC[C@@]2(C)C1CC[C@@]21CCC(=O)O1` (some centres not stated) was run?
A: The fluorescence ratio to DMSO was 98%.

Q: How did the fluorescence ratio to DMSO turn out when `O=C1C=C(c2cccc(Br)c2)C[C@@H](c2ccc(F)cc2)C1` was run?
A: The fluorescence ratio to DMSO was 101%.

Q: With `COCCCNc1ccn2nc(-c3ccc(CC(C)C)cc3)cc2n1` as the compound, how does the fluorescence ratio to DMSO read?
A: The fluorescence ratio to DMSO was 100%.

Q: Which fluorescence ratio to DMSO does the source give for `CCOc1ccc(NC(=O)CC2NCCNC2=O)cc1` (configuration not stated) here?
A: The fluorescence ratio to DMSO was 73% (active).

Q: For `Fc1cccc(Cc2noc(CN3CCN(c4cnccn4)CC3)n2)c1`, which fluorescence ratio to DMSO is on record?
A: Its fluorescence ratio to DMSO is 95%.

Q: Which fluorescence ratio to DMSO does the source give for `Cc1cc(C)cc(NC(=O)NCc2ccccn2)c1` here?
A: Its fluorescence ratio to DMSO is 58% (active).

Q: `CC(C)(C)n1cnnc1Sc1ccc([N+](=O)[O-])cn1` was tested. Which fluorescence ratio to DMSO did it give?
A: The fluorescence ratio to DMSO was 101%.

Q: How did the fluorescence ratio to DMSO turn out when `O=C(COc1ccccc1)Nc1cc2c3c(c1)CC(=O)N3CCC2` was run?
A: The fluorescence ratio to DMSO was 102%.

Q: `COc1ccc(C(=O)NC2CC2)cc1OC1CCN(C/C=C/c2ccccc2)CC1` was tested. Which fluorescence ratio to DMSO did it give?
A: The fluorescence ratio to DMSO was 95%.

Q: For `CN(Cc1ccccc1)C(=O)CCC1CCN(C(=O)c2ccco2)CC1`, which fluorescence ratio to DMSO is on record?
A: The fluorescence ratio to DMSO was 90%.

Q: For `Cc1sc2ncn(CC(=O)NCCCC(=O)N(C)Cc3ccccc3)c(=O)c2c1C`, which fluorescence ratio to DMSO is on record?
A: Its fluorescence ratio to DMSO is 97%.

Q: With `Cn1ccnc1SCC(=O)Nc1ccc2c(c1)OCCO2` as the compound, how does the fluorescence ratio to DMSO read?
A: The fluorescence ratio to DMSO was 101%.

Q: With `CCCOc1cccc(C(=O)Nc2ccccc2C(=O)N2CCN(C)CC2)c1` as the compound, how does the fluorescence ratio to DMSO read?
A: The fluorescence ratio to DMSO was 99%.

Q: With `O=C1OC(Oc2ccc(Br)cc2)(c2ccccc2)c2ccccc21` (configuration not stated) as the compound, how does the fluorescence ratio to DMSO read?
A: Its fluorescence ratio to DMSO is 93%.

Q: How did the fluorescence ratio to DMSO turn out when `Cc1ccc(SCC(=O)Nc2ncc(C)s2)cc1` was run?
A: Its fluorescence ratio to DMSO is 71% (active).

Q: Which fluorescence ratio to DMSO does the source give for `Cc1cc(Cl)ccc1OCCCC(=O)NCc1ccccn1` here?
A: Its fluorescence ratio to DMSO is 89%.

Q: How did the fluorescence ratio to DMSO turn out when `O=C(COC(=O)c1cccc(Cl)c1Cl)NC1CCCCCC1` was run?
A: The fluorescence ratio to DMSO was 93%.

Q: For `O=C(CSc1nnc(C2CC2)n1Cc1ccccc1)Nc1cccnc1Cl`, which fluorescence ratio to DMSO is on record?
A: The fluorescence ratio to DMSO was 85%.

Q: `CS(=O)(=O)N1CCC(C(=O)N2CCN(c3ccccc3)CC2)CC1` was tested. Which fluorescence ratio to DMSO did it give?
A: Its fluorescence ratio to DMSO is 108%.

Q: Which fluorescence ratio to DMSO does the source give for `Cc1nccn1-c1ccc(NC(=O)[C@H]2O[C@@H](n3ccc(=O)[nH]c3=O)[C@H](O)[C@@H]2O)cc1` here?
A: Its fluorescence ratio to DMSO is 99%.

Q: For `C/C(CCc1ccccc1)=N\NC(=O)c1ccc(CN2CCOCC2)cc1`, which fluorescence ratio to DMSO is on record?
A: The fluorescence ratio to DMSO was 97%.

Q: Which fluorescence ratio to DMSO does the source give for `COc1c(O)ccc2c1CN1CCc3cc4c(cc3C1C2)OCO4` (configuration not stated) here?
A: The fluorescence ratio to DMSO was 102%.

Q: With `O=C(CSc1nnc(-c2cccnc2)n1CCc1ccccc1)NCc1ccccc1` as the compound, how does the fluorescence ratio to DMSO read?
A: Its fluorescence ratio to DMSO is 110%.

Q: For `CC(C)C[C@H](NC(=O)[C@@H]1O[C@H]1C(=O)O)C(=O)NCCCCN=C(N)N`, which fluorescence ratio to DMSO is on record?
A: The fluorescence ratio to DMSO was 94%.

Q: For `OCCC1CN(Cc2cccc(O)c2)CCN1CCc1ccccc1` (configuration not stated), which fluorescence ratio to DMSO is on record?
A: The fluorescence ratio to DMSO was 93%.

Q: With `Cc1cccc(N2CCN(C(=O)CCS(=O)(=O)c3ccc4c(c3)NC(=O)C(C)S4)CC2)c1C` (configuration not stated) as the compound, how does the fluorescence ratio to DMSO read?
A: Its fluorescence ratio to DMSO is 74% (active).

Q: `COc1ccc(S(=O)(=O)N2CCOCC2)cc1NC(=O)CSc1ncnc2ccccc12` was tested. Which fluorescence ratio to DMSO did it give?
A: Its fluorescence ratio to DMSO is 92%.

Q: `CCOC(=O)c1ccc(-n2c(C)nc3c(cnn3-c3ccccc3C)c2=O)cc1` was tested. Which fluorescence ratio to DMSO did it give?
A: Its fluorescence ratio to DMSO is 100%.

Q: How did the fluorescence ratio to DMSO turn out when `CCOC1=C2[C@H]([C@H]3C(=O)N(c4ccccc4)C(=O)[C@H]3C1)[C@@H](c1ccccc1)N(S(=O)(=O)c1ccc(C)cc1)[C@H]2c1ccccc1` was run?
A: The fluorescence ratio to DMSO was 104%.

Q: For `Cc1cccc(NS(=O)(=O)c2ccc(C)c(C(=O)NCc3cccnc3)c2)c1`, which fluorescence ratio to DMSO is on record?
A: Its fluorescence ratio to DMSO is 98%.

Q: For `O=C(c1cnn2ccccc12)N1CCc2ccccc21`, which fluorescence ratio to DMSO is on record?
A: The fluorescence ratio to DMSO was 103%.

Q: `COc1ccccc1N1CCN(C(=O)CCS(=O)(=O)c2ccc3c(c2)NC(=O)C(C)S3)CC1` (configuration not stated) was tested. Which fluorescence ratio to DMSO did it give?
A: The fluorescence ratio to DMSO was 102%.

Q: `CCOc1ccc(OCC(=O)OC(C)C(=O)NC2CCCCC2C)cc1` (configuration not stated) was tested. Which fluorescence ratio to DMSO did it give?
A: The fluorescence ratio to DMSO was 99%.
